Results taken from PubChem BioAssay (NCATS).
Records with an inconclusive call do not appear. Calls of active or inactive are those of the source. Calls follow the shape of the dose curve; as a rule, active = well fitted curve in the direction sought with a large enough effect; inconclusive = small, poorly fitted or top-dose-only effect, or another doubt; inactive = no such curve, though single readings can be large; an effect the other way counts as inactive or inconclusive.

target: Rap guanine nucleotide exchange factor 4 (Homo sapiens) (UniProt Q8WZA2); test: Confirmatory qHTS for agonist of cAMP-regulated guanine nucleotide exchange factor 4 (EPAC2) (AID 1645884); conditions: EPAC2 GEF activity, Rap1B-BODIPY-GDP fluorescence; series mostly up to 154 µM; activation: at the top concentration;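 also: nucleotide exchange releases bodipy-GDP from Rap1 and this lowers its fluorescence; nearly all actives have a fitted effect of over 65% in size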
% is scaled to controls: 0 for no effect and ±100 for the full control effect.

Sequence of Rap guanine nucleotide exchange factor 4 (Homo sapiens) (Q8WZA2 whole entry, looked up): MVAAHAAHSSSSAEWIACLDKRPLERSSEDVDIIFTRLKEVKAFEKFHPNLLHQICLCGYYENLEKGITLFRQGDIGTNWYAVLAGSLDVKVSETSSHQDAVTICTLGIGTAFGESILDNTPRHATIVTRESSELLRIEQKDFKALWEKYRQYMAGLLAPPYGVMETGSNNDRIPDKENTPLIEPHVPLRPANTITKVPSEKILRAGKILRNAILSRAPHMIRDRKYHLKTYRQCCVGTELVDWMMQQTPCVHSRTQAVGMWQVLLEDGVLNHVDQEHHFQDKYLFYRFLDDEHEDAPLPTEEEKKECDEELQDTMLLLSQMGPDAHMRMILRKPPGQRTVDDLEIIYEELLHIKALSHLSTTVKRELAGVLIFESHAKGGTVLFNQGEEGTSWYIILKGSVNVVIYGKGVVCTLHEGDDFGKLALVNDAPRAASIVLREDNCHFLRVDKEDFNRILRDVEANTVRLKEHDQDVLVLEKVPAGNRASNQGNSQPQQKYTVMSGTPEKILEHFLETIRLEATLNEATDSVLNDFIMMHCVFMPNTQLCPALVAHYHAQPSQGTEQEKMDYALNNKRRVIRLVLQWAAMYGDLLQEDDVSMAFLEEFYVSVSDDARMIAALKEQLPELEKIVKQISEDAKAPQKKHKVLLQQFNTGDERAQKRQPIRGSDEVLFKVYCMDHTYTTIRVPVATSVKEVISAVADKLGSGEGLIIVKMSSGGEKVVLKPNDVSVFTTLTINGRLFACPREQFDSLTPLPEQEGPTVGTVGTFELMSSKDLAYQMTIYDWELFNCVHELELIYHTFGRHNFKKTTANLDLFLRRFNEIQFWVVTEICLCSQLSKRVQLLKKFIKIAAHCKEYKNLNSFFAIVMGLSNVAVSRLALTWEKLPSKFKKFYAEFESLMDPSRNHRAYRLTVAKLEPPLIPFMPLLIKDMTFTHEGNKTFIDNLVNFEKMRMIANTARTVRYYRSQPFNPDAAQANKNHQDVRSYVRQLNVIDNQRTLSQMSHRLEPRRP

Structure (SMILES) | activation
COC(=O)c1cc(Br)c(=O)n(Cc2ccc3c(c2)OCO3)c1 | -3.61% [at 17.1 µM, percent relative to cAMP agonist control] (inactive)
CCN(CC)c1nc2ccccc2n(Cc2cccc(OC)c2)c1=O | -2.23% (inactive)
Cc1cccn2cc(CCNC(=O)c3ccco3)nc12 | 4.04% [at 17.1 µM, percent relative to cAMP agonist control] (inactive)
COCCCn1c(=N)c(C(=O)NCc2cccnc2)cc2c(=O)n3cccc(C)c3nc21 | 12.3% [at 83.8 µM, percent relative to cAMP agonist control] (inactive)
O=C(Nc1nc2ccc(Cl)cc2s1)C1CCCO1 (stereo unspecified) | 6.17% [at 17.1 µM, percent relative to cAMP agonist control] (inactive)
O=C(COc1ccccc1[N+](=O)[O-])Nc1cccc(C(=O)Nc2ccccc2C(=O)O)c1 | -22.1% (inactive)
CC[C@]12c3[nH]c4cc(-c5ccco5)ccc4c3CCN1C(=O)[C@@H](CC(=O)NCCCOC)C[C@@H]2C(=O)N1CCN(C(=O)C2CC2)CC1 | 9.39% [at 17.1 µM, percent relative to cAMP agonist control] (inactive)
O=C(/C=C/c1ccc(O)c(O)c1)O[C@@H]1C[C@](O)(C(=O)O)C[C@@H](O)[C@H]1O | 5.11% [at 17.1 µM, percent relative to cAMP agonist control] (inactive)
Cc1ccc(SCc2nnc(N)s2)cc1 | 8.48% [at 17.1 µM, percent relative to cAMP agonist control] (inactive)
O=C(NCCc1ccccc1)c1ccc2c(=O)[nH]c3c(C(=O)NCC4CCCO4)sc(=S)n3c2c1 (stereo unspecified) | -45.2% (inactive)
O=C(Nc1ccccc1C(=O)O)c1cccc(S(=O)(=O)Nc2ccc(Br)cc2)c1 | -19.4% (inactive)
O=C(CSc1nccn1C1CCCC1)Nc1cc(C(F)(F)F)ccc1Cl | -5.28% [at 83.8 µM, percent relative to cAMP agonist control] (inactive)
NC(=O)c1ccsc1NC(=O)CS(=O)(=O)c1ccc(F)cc1 | -1.01% (inactive)
O=C(O)c1ccc(/C=N/NC(=O)c2ccc(CN3c4cccc5cccc(c45)S3(=O)=O)cc2)cc1 | -4.21% [at 17.1 µM, percent relative to cAMP agonist control] (inactive)
COc1ccc(NC(=O)CCCSc2nc(-c3ccco3)cc(C(F)(F)F)n2)cc1 | -23.7% [at 83.8 µM, percent relative to cAMP agonist control] (inactive)
Cc1ccc(C(=O)/C=C/c2cc(Br)cc(Br)c2O)o1 | 6.23% (inactive)
Cc1ccc(/C(O)=C2/C(=O)C(=O)OC2c2ccc(Cl)cc2)cc1 (stereo unspecified) | 1.22% [at 17.1 µM, percent relative to cAMP agonist control] (inactive)
COc1cccc(OC)c1C(=O)NC(=S)NNC(=O)[C@H]1C[C@@H]1c1ccccc1 | -10.3% (inactive)
CC(NC(=O)Nc1ccc(O)cc1)(C(F)(F)F)C(F)(F)F | -12.7% [at 17.1 µM, percent relative to cAMP agonist control] (inactive)
O=C(O)CC1Sc2nc3ccccc3n2C1=O (stereo unspecified) | 10.5% [at 17.1 µM, percent relative to cAMP agonist control] (inactive)
CCCc1nc2ccccc2c(=O)n1/N=C/c1ccc(O)c(O)c1 | -1.4% (inactive)

target: Rap guanine nucleotide exchange factor 4 (Homo sapiens) (UniProt Q8WZA2); test: Confirmatory qHTS for antagonist of cAMP-regulated guanine nucleotide exchange factor 4 (EPAC2) (AID 1645885); conditions: EPAC2 Rap1B-BODIPY-GDP exchange fluorescence, biochemical; series mostly up to 12.7 µM; activity change, negative = inhibition: at the top concentration; also: nearly all actives have a fitted effect of over 25% in size; also: potency is read from the fitted curve at half-maximal effect

Structure (SMILES) | activity change, negative = inhibition | outcome | Potency
CCc1nnc(NC(=O)c2ccc(-c3cccc(C(F)(F)F)c3)o2)s1 | -8.24% (inactive) | – | –
CCc1ccc(NC(=O)COC(=O)CCC2CCCC2)cc1 | 8.04% [at 114 µM] (inactive) | – | –
O=S(=O)(N/N=C/c1cccnc1)c1ccc(Cl)c(Cl)c1 | -6.05% (inactive) | – | –
Cc1ccc(NC(=O)Cn2nnc(-c3nc(-c4ccncc4)no3)c2N)c(C)c1 | 6.9% (inactive) | – | –
Cn1cc([C@]2(O)C(=O)Nc3c(F)cccc32)c2ccccc21 | -6.75% [at 114 µM] (inactive) | – | –
c1ccc(NN(Cc2cnccn2)c2ccccc2)cc1 | 53.6% [at 114 µM] (inactive) | – | –
C=CCOc1ccc(C2N3CC4(CC)CN2CC(CC)(C3)C4=O)cc1 (stereo unspecified) | 0.116% (inactive) | – | –
COc1ccc(C2c3ccsc3CCN2C(C)=O)cc1 (stereo unspecified) | 45.4% [at 114 µM] (inactive) | – | –
O=S(=O)(NCC1(N2CCOCC2)CCCCC1)c1ccc(Cl)cc1C(F)(F)F | 25.7% [at 114 µM] (inactive) | – | –
COC(=O)c1cc(Br)c(=O)n(CCc2ccc(F)cc2)c1 | – | inactive; activator; fitted 0.1694 uM | –
COc1cc(NS(=O)(=O)c2cc3[nH]c(=O)c(=O)[nH]c3cc2C)cc(OC)c1OC | -4.39% (inactive) | – | –
CSc1ccc(CC2C(=O)Nc3ccccc32)cc1 (stereo unspecified) | -2.65% (inactive) | – | –
COc1c(O)cc2oc(-c3ccc(O)c(O)c3)cc(=O)c2c1O | 21.4% [at 114 µM] (inactive) | – | –
COc1cccc(-n2ccn(CC(=O)NCc3ccc(C)cc3)c(=O)c2=O)c1 | -0.913% (inactive) | – | –
COc1cccc(-c2nc(SCC(=O)Nc3nc(-c4ccccc4)c(C)s3)[nH]c(=O)c2C#N)c1 | 107% [at 114 µM] (inactive) | – | –
Cc1ccccc1N=C(c1ccccc1)C1C(=O)c2ccccc2C1=O | -29.2% (inactive) | – | –
CCOc1cc(/C=C2\SC(=S)N(NS(=O)(=O)c3ccc(C)cc3)C2=O)ccc1O | 30.7% [at 114 µM] (inactive) | – | –
NS(=O)(=O)c1ccc(N=Nc2c[nH]c(=O)c(O)c2)cc1 | – | – | 84.9 µM (active)
Cc1[nH]n(-c2ncc(-c3ccccc3)s2)c(=O)c1C(c1ccc(Br)cc1)C(C#N)C#N (stereo unspecified) | -5% (inactive) | – | –
COC(=O)c1cc(Br)c(=O)n(Cc2ccc3c(c2)OCO3)c1 | -3.99% (inactive) | – | –

Structure (SMILES) | activity change, negative = inhibition | outcome | Potency
CCN(CC)c1nc2ccccc2n(Cc2cccc(OC)c2)c1=O | 17.4% [at 114 µM] (inactive) | – | –
Cc1cccn2cc(CCNC(=O)c3ccco3)nc12 | -4.13% (inactive) | – | –
COCCCn1c(=N)c(C(=O)NCc2cccnc2)cc2c(=O)n3cccc(C)c3nc21 | – | inactive [at 12.7 µM] | –
O=C(Nc1nc2ccc(Cl)cc2s1)C1CCCO1 (stereo unspecified) | -15.9% (inactive) | – | –
O=C(COc1ccccc1[N+](=O)[O-])Nc1cccc(C(=O)Nc2ccccc2C(=O)O)c1 | 110% [at 114 µM] (inactive) | – | –
CC[C@]12c3[nH]c4cc(-c5ccco5)ccc4c3CCN1C(=O)[C@@H](CC(=O)NCCCOC)C[C@@H]2C(=O)N1CCN(C(=O)C2CC2)CC1 | -5.54% (inactive) | – | –
O=C(/C=C/c1ccc(O)c(O)c1)O[C@@H]1C[C@](O)(C(=O)O)C[C@@H](O)[C@H]1O | 1.93% (inactive) | – | –
Cc1ccc(SCc2nnc(N)s2)cc1 | 4.39% (inactive) | – | –
O=C(NCCc1ccccc1)c1ccc2c(=O)[nH]c3c(C(=O)NCC4CCCO4)sc(=S)n3c2c1 (stereo unspecified) | – | – | 30.1 µM (active)
O=C(Nc1ccccc1C(=O)O)c1cccc(S(=O)(=O)Nc2ccc(Br)cc2)c1 | – | – | 42.6 µM (active)
O=C(CSc1nccn1C1CCCC1)Nc1cc(C(F)(F)F)ccc1Cl | -13.9% (inactive) | – | –
NC(=O)c1ccsc1NC(=O)CS(=O)(=O)c1ccc(F)cc1 | 2.06% [at 114 µM] (inactive) | – | –
O=C(O)c1ccc(/C=N/NC(=O)c2ccc(CN3c4cccc5cccc(c45)S3(=O)=O)cc2)cc1 | -11% (inactive) | – | –
COc1ccc(NC(=O)CCCSc2nc(-c3ccco3)cc(C(F)(F)F)n2)cc1 | 69.4% (inactive) | – | –
Cc1ccc(C(=O)/C=C/c2cc(Br)cc(Br)c2O)o1 | -11.6% [at 114 µM] (inactive) | – | –
Cc1ccc(/C(O)=C2/C(=O)C(=O)OC2c2ccc(Cl)cc2)cc1 (stereo unspecified) | -5.74% (inactive) | – | –
COc1cccc(OC)c1C(=O)NC(=S)NNC(=O)[C@H]1C[C@@H]1c1ccccc1 | -26.4% [at 114 µM] (inactive) | – | –
CC(NC(=O)Nc1ccc(O)cc1)(C(F)(F)F)C(F)(F)F | -5.21% (inactive) | – | –
O=C(O)CC1Sc2nc3ccccc3n2C1=O (stereo unspecified) | -24% (inactive) | – | –
CCCc1nc2ccccc2c(=O)n1/N=C/c1ccc(O)c(O)c1 | 16.4% [at 114 µM] (inactive) | – | –
